A selection: hits, their analogues and other compounds. The true share with any hit is near 4.3%.
CF NFkB inh – inhibitors of cystic fibrosis induced NF-kB; KKLEB NF-kB-GFP reporter, PAF-induced, GFP fluorescence overnight; inhibition, % at 5 µM; actives 0.86% (n = 360,000);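 active means at least 50% inhibition at 5 µM, scaled per plate between neutral and stimulator controls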;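 further: PAF is a Pseudomonas aeruginosa culture filtrate used as stimulus; plate controls were PAF-stimulated DMSO wells for no effect and unstimulated DMSO wells for full effect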
TRPM1 prom inh – inhibitors of MITF-driven TRPM1 promoter in melanoma cells; SK-MEL-5 TRPM1 promoter luciferase, 24 h; inhibition, % at 12.5 µM; actives 0.83% (n = 330,000);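 active means mean inhibition across replicates of 60% or more, whatever share of single replicates reaches that level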
KKLEB tox – counter-screen for CF NF-kB inhibitors: cytotoxicity; KKLEB CF airway cells viability, ATPlite luminescence, overnight; active compounds read low; cells stimulated with P. aeruginosa culture filtrate; activity change (cytotoxicity), % at 5 µM; actives 0.36% (n = 360,000); AID 602141;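 active means corrected activity change at or below -50% at 5 µM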
Peg3 prom inh – inhibitors of Peg3 promoter | HeLa PEG-Prom luciferase reporter, luminescence, overnight | inhibition, % at 20 µM | actives 1.7% (n = 360,000) | AID 588405;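 active means inhibition of at least 50% at 20 µM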
HIF-2a block – HIF-2a inhibition; 786-0 RCC cells HIF-2a reporter, luciferase luminescence, overnight; inhibition, % at 18.8 µM; actives 0.72% (n = 360,000); AID 624352;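 active means inhibition of the luminescence signal of 40% or more relative to plate controls, in a single-dose primary screen at 18.75 µM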
CHOP inh – blocks CHOP induction under ER stress; CHO-K1 CHOP-promoter luciferase, tunicamycin-induced, 15-18 h; inhibition, % at 10 µM; actives 3.8% (n = 220,000);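 active means compounds that reduced the stress-induced luciferase reporter signal by more than about 70% of percent inhibition, limit read from the data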;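 further: 0% = tunicamycin plus vehicle and 100% = wells without tunicamycin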
* = called active by the depositor; · = no result shown.

SMILES	CF NFkB inh	TRPM1 prom inh	KKLEB tox	Peg3 prom inh	HIF-2a block	CHOP inh
CSC1=C(C#N)C(c2ccc(C(C)C)cc2)CC(=O)N1 (stereo unspecified)	-8	·	-3	-13	-24	73*
Cc1cccc(NC(=O)CSc2nc(COc3ccccc3)nc3ccccc23)c1C	18	8	-14	14	-7	28
CC(N)c1csc(Nc2ccc(C(=O)c3ccccc3)cc2)n1 (stereo unspecified)	-15	·	13	-21	-18	·
O=[N+]([O-])c1cccc(-c2nc(-c3cccs3)c(-c3cccs3)[nH]2)c1	9	17	-9	13	-3	46
Fc1ccc(Oc2cc(N3CCOCC3)nc(-c3ccccc3)n2)c(F)c1	-11	2	-2	-2	23	87*
Cc1ccccc1OCCNc1cc(N2CC(C)NC(C)C2)ccc1[N+](=O)[O-] (stereo unspecified)	16	-6	-2	81*	-16	16
CCN(CC)c1nc(-c2cccc(OC)c2O)nc2ccccc12	2	15	-2	26	1	88*
C=CCn1c(SCC(=O)c2[nH]c(C)c(C(=O)OCC)c2C)nc2scc(-c3ccccc3)c2c1=O	16	38	-9	-3	13	88*
CCN(CC)CCNC(=O)c1ccc(NC(=O)c2cn(-c3ccc(F)cc3)nc2-c2cccc(OC)c2)cc1	-16	98*	-19	101*	-17	·
O=C(NCCCN1CCCCC1)c1ccc2c(c1)NC(=O)c1ccccc1S2	4	-14	-7	-17	13	·
CCN1CCN(C(=O)CCc2nnc3ccc(N4CCN(c5cccc(OC)c5)CC4)nn23)CC1	-2	-10	-2	-2	0	·
Cc1cscc1-c1nc(NCC2CC2)nc2ccsc12	22	·	-20	17	5	·
COc1ccc(/C=C2/SC(=S)N(CCCC(=O)N3CCN(C)CC3)C2=O)cc1	4	9	3	5	69*	·
NC(Cc1ccc(C(F)(F)F)cc1)c1csc(Nc2cc(Oc3ccccc3)ncn2)n1 (stereo unspecified)	91*	·	-94*	106*	11	·
C#CCOCCOCCOCCNc1nc(N2CCN(C(=O)CCCCCCCCCCNC(=O)[C@H](CCCCN)n3cc(C)nn3)CC2)nc(N2CCN(C(=O)CCCCCCCCCCNC(=O)[C@@H]([C@H](C)CC)n3cc(CCCCCN)nn3)CC2)n1	4	105*	11	94*	4	·
CCOc1ccc(Nc2ccnc3cc(Cl)ccc23)cc1	23	-10	-19	-30	-52	-9
O=C(N/N=C/c1ccc(N2CCOCC2)cc1)c1ccccc1OCCOc1ccccc1	11	12	-13	62*	-3	11
Cc1cc(Cl)ccc1OCC(=O)OCC(=O)Nc1ccc(F)c([N+](=O)[O-])c1	-6	-14	6	-1	14	-8
CCN(CC)S(=O)(=O)c1cc(NC(=O)CNc2cccc(S(=O)(=O)N3CCCC3)c2)ccc1C	14	34	-18	16	26	·
CCOC(=O)C(C)n1cnc2sc3c(c2c1=O)CCC3 (stereo unspecified)	7	-9	-5	11	1	14
Cc1ccc(C)c(N2CCN(C(=S)NC3CCCCC3)CC2)c1	-5	5	2	21	22	79*
CCOc1ccc(/C=C2\SC(=S)N(CCC(=O)O)C2=O)cc1	8	85*	0	24	91*	84*
COc1ccccc1C(=O)Nc1ccc2c(c1)n(C)c(=O)n2C	-19	3	1	-26	-36	·
COc1ccc(NC(=O)Cn2nnc(-c3ccccc3NC(=O)c3cccs3)n2)cc1	14	15	-5	28	20	73*
CC(C)CCn1c(=O)c2ccccc2c2ccccc2c1=O	17	12	-9	4	18	78*
SMILES	CF NFkB inh	TRPM1 prom inh	KKLEB tox	Peg3 prom inh	HIF-2a block	CHOP inh
Nc1ccc(S(=O)(=O)c2ccccc2)nc1	13	·	1	11	13	·
CCc1ccc2c(c1)NC(=O)C2(C)Cc1cccc(F)c1 (stereo unspecified)	5	·	-4	15	9	·
Cc1ccc(NC(=O)Cc2nnc(SCC(=O)NC3CCCC3)n2C)c(C)c1	3	6	5	8	14	·
CCOc1ccccc1-n1c(CN2CCN(C(=O)c3ccco3)CC2)nc2ccccc2c1=O	27	80*	-9	104*	32	-11
Cc1cc(NC(=O)CC(C)(C)C)nc2c1c(=O)oc1ccccc12	-10	-14	3	-2	-37	74*
O=C(Nc1ccc(OC(F)F)cc1)c1ccccn1	7	-12	12	-25	-34	-2
Cc1cc(C)c(CN2CCN(C(=O)Cn3cnc(C(=O)Nc4ccc(C)c(C)c4)n3)CC2)c(C)c1	48	1	-69*	86*	6	·
CC(=O)c1cccc([N+](=O)[O-])c1	-10	-8	0	-4	2	·
Cc1ccc(C2=C(O)C(=O)C(c3ccc(C)cc3)=C(O)C2=O)cc1	56*	6	-8	-41	-4	·
O=C1/C(=C/c2ccccc2)NC(=S)N1C(c1ccccc1)c1ccccc1	3	27	-4	9	2	89*
Oc1c(Br)cc(Br)cc1/C=N/c1nc2c(s1)CCCC2	9	-2	13	13	-5	86*
O=C1/C(=C\c2ccc(Cl)cc2)CCC1CNc1ccc(Cl)cc1 (stereo unspecified)	-30	22	30	89*	0	·
COc1ccc(NCC(=O)Nc2cccc(S(=O)(=O)N3CCCC3)c2)cc1Cl	2	-3	-1	-2	-14	·
CCC1=C(OC(=O)c2ccccc2)C(C)(C)C(c2ccccc2)OC1=O (stereo unspecified)	-8	3	2	14	18	93*
COc1ccc(-c2nc(CN3CCN(c4cc(C)nc(C)c4)CC3)c(C)o2)c2ccccc12	14	-16	-22	82*	1	31
COc1ccc(NC(=O)c2cc(C3CCCCN3S(=O)(=O)Cc3ccccc3)on2)cn1 (stereo unspecified)	8	·	-3	-160	-178	·
CN(C)CCN(C)Cc1ccccc1Sc1cccc2ccccc12	28	44	-12	102*	3	20
CCOC(=O)C1=C(c2ccccc2)OC(N)=C(C#N)C1c1ccc(Br)s1 (stereo unspecified)	-7	-10	2	0	5	82*
CCOC(=O)N1CCN(C(=O)Cc2ccccc2OC)CC1	14	4	2	19	10	·
COc1cc2c(cc1N/C=C(\C#N)c1nc(-c3ccccc3)cs1)oc1ccccc12	1	-22	-18	61*	12	-18
CCc1nc2c(OCC3COc4ccccc4O3)cccn2c1N(C)C(=O)c1cccs1 (stereo unspecified)	-16	·	14	17	-9	·
CCOC(=O)c1cc(C)sc1/N=C/C1C(=O)CC(C)(C)CC1=O	-1	-3	4	5	4	28

High-throughput results from PubChem.
